# From the supplement of paper PMC12067926
# Values without a mark were called inactive.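 The calls were made as follows: active = growth AUC significantly below the DMSO wells by Dunnett test; inactive = the rest.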
# Tested on: Carnobacterium 1 (Carnobacterium gallinarum)
# Experiment: relative growth (AUC of 72 h growth curve relative to DMSO control, dAUC) (ratio); higher = more growth (less inhibition), active = hit call of the paper
# Details: 20 µM
# Procedure: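 Environmental bacterial isolates (Iceland stream sediment and Silwood Park soil) and whole stream-sediment communities were grown in LB from a 1:100 dilution with each pesticide at 20 µM (1% DMSO). A600 was read hourly for 72 h and the area under a spline-fitted growth curve (AUC) was computed. dAUC is the mean AUC of 3 biological replicates divided by the mean AUC of the DMSO controls. Significance was tested by Dunnett's test against the DMSO control.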
row,Structure (SMILES),relative growth
1,CCC(CC)Nc1c([N+](=O)[O-])cc(C)c(C)c1[N+](=O)[O-],0.819
2,COP(N)(=O)SC (stereo not given),0.69
3,CCOC(=O)OC1=C(c2cc(C)ccc2C)C(=O)N[C@]12CC[C@@H](OC)CC2,1.17
4,CC(C)NC(=O)N1CC(=O)N(c2cc(Cl)cc(Cl)c2)C1=O,1.02
5,CS(=O)(=O)c1cc(C(F)(F)F)ccc1C(=O)c1cnoc1C1CC1,1.43
6,CS(=O)(=O)c1ccc(C(=O)C2C(=O)CCCC2=O)c([N+](=O)[O-])c1,1.44
7,CC(C)OC(=O)Nc1cccc(Cl)c1,1.5
8,CC[C@H]1CCC[C@H](O[C@H]2CC[C@H](N(C)C)[C@@H](C)O2)[C@@H](C)C(=O)C2=C[C@@H]3[C@@H](C=C(C)[C@@H]4C[C@@H](O[C@@H]5O[C@@H](C)[C@H](OC)[C@@H](OC)[C@H]5OC)C[C@@H]34)[C@@H]2CC(=O)O1.CC[C@H]1CCC[C@H](O[C@H]2CC[C@H](N(C)C)[C@@H](C)O2)[C@@H](C)C(=O)C2=C[C@H]3[C@@H]4C[C@H](O[C@@H]5O[C@@H](C)[C@H](OC)[C@@H](OC)[C@H]5OC)C[C@H]4C=C[C@H]3C2CC(=O)O1,0.952
9,CCOC(=O)CC(SP(=S)(OC)OC)C(=O)OCC (stereo not given),1.09
10,COc1cccc(C(=O)NN(C(=O)c2cc(C)cc(C)c2)C(C)(C)C)c1C,0.863
11,CCCCCCCCCCCCNC(=N)N,0.0114 (active)
12,CC1(C)CON(Cc2ccccc2Cl)C1=O,0.914
13,CC(C)(C)c1ccc(CSc2cnn(C(C)(C)C)c(=O)c2Cl)cc1,1.3
14,CCSC(C)CC1CC(=O)C(/C(CC)=N/OC/C=C/Cl)=C(O)C1 (mixture of isomers),1.27
15,COCC(C)N(C(=O)CCl)c1c(C)csc1C (stereo not given),0.859
16,N#C/N=C1\SCCN1Cc1ccc(Cl)nc1,1.18
17,CCc1nn(C)c(C(=O)NCc2ccc(Oc3ccc(C)cc3)cc2)c1Cl,1.19
18,CCCCN(CCCC)SN(C)C(=O)Oc1cccc2c1OC(C)(C)C2,1.51
19,N#Cc1nn(-c2c(Cl)cc(C(F)(F)F)cc2Cl)c(N)c1[S+]([O-])C(F)(F)F (stereo not given),0.821
20,CC(C)OC(=O)C(C(=O)OC(C)C)=C1SCCS1,0.826

row,Structure (SMILES),relative growth
1,CCc1cc(C)cc(CC)c1-c1c(OC(=O)C(C)(C)C)n2n(c1=O)CCOCC2,1.01
2,C[N+]1(C)CCCCC1,1.2
3,O=C(O)COc1ccc(Cl)cc1Cl,1.06
4,CC(C)N1C(=O)N(c2ccccc2)CS/C1=N\C(C)(C)C,0.913
5,CCCSP(=O)(OCC)Oc1ccc(Br)cc1Cl (stereo not given),0.842
6,CCC(C)(C)C(=O)OC1=C(c2ccc(Cl)cc2Cl)C(=O)OC12CCCCC2,1.13
7,CC(C)(C)C(O)(CCc1ccc(Cl)cc1)Cn1cncn1 (stereo not given),0.864
8,CCOCn1c(-c2ccc(Cl)cc2)c(C#N)c(Br)c1C(F)(F)F,1.16
9,OC(Cn1cncn1)(c1ccc(F)cc1)c1ccccc1F (stereo not given),1.15
10,Nc1c([N+](=O)[O-])ccc(Oc2ccccc2)c1Cl,0.792
11,O=[N+]([O-])c1cc(C(F)(F)F)c(Cl)c([N+](=O)[O-])c1Nc1ncc(C(F)(F)F)cc1Cl,0.00939 (active)
12,O=C(O)CNCP(=O)(O)O,1.13
13,CC1(C)C(C=C(Cl)Cl)C1C(=O)OCc1cccc(Oc2ccccc2)c1 (stereo not given),0.871
14,CC(Oc1ccc(Oc2ncc(C(F)(F)F)cc2Cl)cc1)C(=O)O (stereo not given),1.23
15,COc1ncc(F)c2nc(S(=O)(=O)Nc3c(F)cccc3F)nn12,1.1
16,CO/N=C(/C(=O)OC)c1ccccc1CO/N=C(\C)c1cccc(C(F)(F)F)c1,0.975
17,CN/C(=N/CC1CCOC1)N[N+](=O)[O-] (stereo not given),1.46
18,CC1(C)[C@H](C(=O)O[C@H](C#N)c2cccc(Oc3ccccc3)c2)[C@@H]1C=C(Br)Br,1.47
19,N#CC(CCc1ccc(Cl)cc1)(Cn1cncn1)c1ccccc1 (stereo not given),0.805
20,CC(C)N(C)S(=O)(=O)NC(=O)c1cc(-n2c(=O)cc(C(F)(F)F)n(C)c2=O)c(F)cc1Cl,1.22
